Hits are enriched below; roughly 1.2% of the tested compounds scored in any of these assays.
GALR2 antag – blocks the human galanin receptor 2; GALR2-expressing cells, antagonist mode; O43603; hit rate 0.39% among 140,000; AID 828; inhibition, % at 4 µM; in the data active = inhibition above about 27%;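 also: cells stimulated with galanin 1-16 at roughly its EC80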
Target sequence (O43603 whole entry, looked up): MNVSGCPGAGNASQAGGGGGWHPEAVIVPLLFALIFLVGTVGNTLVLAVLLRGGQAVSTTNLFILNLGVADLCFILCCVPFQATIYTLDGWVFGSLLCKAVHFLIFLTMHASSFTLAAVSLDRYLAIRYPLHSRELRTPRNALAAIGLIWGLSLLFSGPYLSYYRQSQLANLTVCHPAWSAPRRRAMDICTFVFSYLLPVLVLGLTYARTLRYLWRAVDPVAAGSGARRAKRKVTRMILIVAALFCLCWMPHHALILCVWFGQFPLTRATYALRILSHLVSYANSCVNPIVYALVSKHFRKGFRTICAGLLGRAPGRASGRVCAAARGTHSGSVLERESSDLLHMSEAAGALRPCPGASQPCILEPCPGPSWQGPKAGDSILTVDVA
S1P2 blocker – antagonists of human S1P2 receptor. O95136. cell-based S1P2 antagonist assay, inhibition at 5 uM. inhibition, % at 5 µM. hit rate 0.21% among 97,000. AID 736; in the data active = inhibition above about 45%;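 also: CRE beta-lactamase reporter cells expressing human S1P2 stimulated with S1P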
S1P2 ag – S1P2 (human) receptor agonism | O95136 | hit rate 0.46% among 97,000 | AID 729 | activation, % at 4.5 µM | S1P2-expressing cell line, agonist reporter read-out; in the data active = activation above about 16%
GALR2 agonist – agonists of human galanin receptor 2 (GALR2); activation, % (test concentration not listed); AID 803; GALR2-expressing cells, agonist activation read-out; hit rate 0.48% among 140,000; O43603; in the data active = activation above about 5%, passing the limit was not always enough
A number is an active result; – = inactive; · = no result shown.

SMILES | GALR2 antag | S1P2 blocker | S1P2 ag | GALR2 agonist
CC(Sc1nnc(NCc2ccccc2)s1)C(=O)Nc1ccc2c(c1)C(=O)c1ccccc1C2=O (centres undefined) | – | · | · | –
O=c1c(-c2nc3ccccc3s2)cccn1Cc1ccc(Cl)cc1 | – | – | 96 | 68
CN(C)S(=O)(=O)c1cccc(NC(=O)Cn2cnc3ccccc3c2=O)c1 | – | – | – | –
c1ccc(OCCSc2nnnn2-c2ccccc2)cc1 | – | – | 62 | –
COCCn1nnnc1CN1CCN2CCCC2C1 (centres undefined) | – | – | 43 | –
CCOc1ccc(OCCSc2nnnn2-c2ccccc2)cc1 | – | – | – | –
CCCCN(C(=O)CSc1cc(C)c2ccccc2n1)c1c(N)n(Cc2ccccc2)c(=O)[nH]c1=O | – | · | · | –
N/C(=N\OC(=O)Oc1ccccc1)c1cccc([N+](=O)[O-])c1 | – | · | · | –
CCOC(=O)c1nc(S(C)(=O)=O)ncc1N1CCOCC1 | – | – | – | –
Cc1c(Cl)cnc(NC(=O)COC(=O)Cc2coc3ccc4ccccc4c23)c1Cl | – | · | · | –
COc1cccc(NC(=O)C(=O)N/N=C/c2cc(C)n(-c3ccc(Cl)c(Cl)c3)c2C)c1 | – | – | – | –
CCOC(=O)CN(C(=O)CSc1nnc(COc2ccc(OC)cc2)n1C)c1ccccc1 | – | – | 96 | –
N#CC1=C(N)Nc2ncnn2C1c1ccccc1 (centres undefined) | – | · | · | –
COc1cccc(-n2c(SCC(=O)Nc3sc4c(c3C(N)=O)CCC4)nc3ccccc3c2=O)c1 | – | – | 19 | –
Cc1ccc2[nH]c3c(N4CCN(Cc5ccccc5)CC4)ncnc3c2c1 | – | 59 | – | –
Cc1ccc2c(c1)[nH]c1c(N3CCN(Cc4ccccc4)CC3)ncnc12 | – | 70 | – | –
CC1C/C(=C/c2cccn2C)C(=O)/C(=C/c2cccn2C)C1 (centres undefined) | – | 59 | – | –
CCc1ccc(C2=NN(S(C)(=O)=O)C(c3cccs3)C2)cc1 (centres undefined) | – | – | – | –
CC(=O)c1ccc(OC2OCCOC2Oc2ccc(C(C)=O)cc2)cc1 (centres undefined) | – | · | · | –
O=C1Nc2ccc(Cl)cc2/C1=C/C1CC=CCC1 (centres undefined) | – | · | · | 5.0
COc1ccc(N2CCn3c2nc2c3c(=O)n(CCCc3ccccc3)c(=O)n2C)c(OC)c1 | – | 58 | – | –
COc1ccc(OC)c(NC(=O)CSc2nc3c(c(=O)n(C)c(=O)n3C)n2C)c1 | – | – | 17 | –
COc1ccc(OC)c(/C=N/NC(=O)CC2C(=O)NN=C2C)c1 (centres undefined) | – | – | – | –
Cc1ccc(SCC(=O)N2c3ccccc3Sc3ccccc32)cc1 | – | – | – | –
CC(=O)Nc1cc(OC(C)=O)c2nonc2c1OC(C)=O | 96 | 98 | – | –
SMILES | GALR2 antag | S1P2 blocker | S1P2 ag | GALR2 agonist
OCc1cn(-c2ccccc2)nc1-c1ccco1 | – | – | – | –
O=c1ncn(-c2ccccc2F)c2ncccc12 | – | – | – | –
CCCCCCN1CC(O)=C(c2nc3ccccc3[nH]2)C1=N | – | · | · | 7.2
CC1Cc2ccccc2N1C(=O)CSc1nnc2c(n1)[nH]c1ccc(F)cc12 (centres undefined) | – | – | – | –
O=C(NC(=S)Nn1cnnc1)c1cccc(Br)c1 | – | · | · | –
Cn1c(=O)oc2cc(S(=O)(=O)NCC3CCCO3)ccc21 (centres undefined) | – | – | 20 | –
CON/C=C(\C=Nc1ccc(F)cc1)c1ncc(C(F)(F)F)cc1Cl | – | 63 | – | –
CC(C)NS(=O)(=O)c1ccc2c(c1)oc(=O)n2C | – | · | · | –
COc1cc(/C=C(/C#N)c2nc3ccccc3[nH]2)ccc1OCC(=O)Nc1ccccc1C(C)C | – | – | 19 | –
O=C(O)CCC(=O)Nc1ccccc1C(=O)NCc1ccccc1 | – | · | · | –
NS(=O)(=O)c1ccc(N2N=C(c3ccccc3)CC2c2ccccc2)cc1 (centres undefined) | – | · | · | 5.4
CCOC(=O)c1nn(-c2ccccc2)c(C#N)c1NC(=O)c1nn(CC)cc1Br | – | – | 24 | –
CCc1ccc(C2=NN(c3ccc(S(N)(=O)=O)cc3)C(c3ccc(F)cc3)C2)cc1 (centres undefined) | – | – | 17 | 39
CCCCOC(=O)c1ccc(-c2ccc(/C=N/NC(=S)NCC)o2)cc1 | – | – | 23 | –
CCCCOc1ccc(-c2nnn(CC(=O)NCCc3c[nH]c4ccccc34)n2)cc1 | – | – | – | –
O=C(/C=C/c1ccc(S(=O)(=O)N2CCOCC2)cc1)NCc1ccc(Cl)cc1 | – | · | · | –
O=C(O)/C=C/C(=O)Nc1ccccc1SC(F)(F)F | – | · | · | –
CC(C)n1c(SCC(=O)Nc2nc3ccccc3s2)nc2c1c(=O)n(C)c(=O)n2C | – | – | 19 | –
O=C(O)CC/C(=N/NC(=O)c1cn(-c2ccccc2)nc1-c1ccccc1)C(=O)O | – | · | · | –
CCC(Oc1nc2ccccc2nc1-c1ccccc1NC(C)=O)C(=O)c1ccccc1 (centres undefined) | – | – | – | –
CCc1nc(C)c(C#N)c2cc(OC)c(OC)cc12 | – | – | 26 | –
Cc1ccc2[nH]c3c(N4CCN(Cc5ccc6c(c5)OCO6)CC4)ncnc3c2c1 | – | 69 | – | –
COc1ccc(-c2nc(O)c3cnccn23)cc1 | – | · | · | –
CC(C)c1cc(NCC2CCCO2)n2c(nc3ccccc32)c1C#N (centres undefined) | – | – | – | –
C=CCn1c2ccccc2c2nnc(SCN3C(=O)c4ccccc4C3=O)nc21 | – | – | 20 | –
SMILES | GALR2 antag | S1P2 blocker | S1P2 ag | GALR2 agonist
COc1ccc(N2CCn3c2nc2c3c(=O)n(CCc3ccccc3)c(=O)n2C)c(OC)c1 | – | – | – | –
CCOC(=O)c1c(NC(=O)c2nn(CC)cc2Br)c(C#N)nn1-c1ccccc1 | – | – | – | –
CC(=O)Nc1nonc1NC(C)=O | – | – | – | –
CC(C)CNC(=O)c1ccccc1NC(=O)Nc1ccccc1 | – | – | – | –
Cc1nn(C)c(C)c1CN(C)S(=O)(=O)c1ccc2ccccc2c1 | – | 50 | – | –
COc1ccc(C2=CC(c3ccc(Cl)cc3)n3cnnc3N2)cc1OC (centres undefined) | 38 | · | · | –
CCOC(=O)c1nc(S(C)(=O)=O)ncc1Cl | 36 | – | – | –
Cc1ccc2nc(Cl)c(CN(C(=O)c3cnccn3)C3CCCCC3)cc2c1 | – | – | – | –
COc1ccccc1NC(=O)CSc1nc2n[nH]c(C)c2c(=N)n1-c1ccccc1Cl | – | – | 21 | –
CC(Oc1ccc(Cl)cc1)C(=O)N/N=C/c1ccsc1 (centres undefined) | – | · | · | –
CCNc1nc(NCC)nc(SCCOC(=O)Nc2ccc(Cl)cc2Cl)n1 | – | · | · | –
Cc1nc2ccccn2c1C(=O)N=Nc1c(O)[nH]c2ccccc12 | – | · | · | –
C=CCOC(=O)C1=C(C)NC(C)=C(C(=O)OCC=C)C1c1cn(-c2ccccc2)nc1-c1ccco1 | – | · | · | 5.1
Cc1ccc(S(=O)(=O)NCCC(=O)Nc2cccc(Cl)c2)cc1 | – | · | · | –
Clc1ccc(CCNc2nc3ccccc3s2)cc1 | – | – | – | –
O=C(Nc1ccc(Cl)cc1F)C1CC1 | – | · | · | –
CC(C)(/C=N/NC(=O)CSCc1ccccc1Cl)CCC#N | – | · | · | –
Cc1cc(C)nc(NS(=O)(=O)c2ccc(NC(=O)C3(c4ccccc4)CCCC3)cc2)n1 | – | · | · | –

From PubChem
